Outcome and AC50 data for 35 molecules are collected here from PubChem BioAssay (EPA / NIEHS).

Where “and” joins values, the source holds several entries; their conditions need not be identical. Equal entries are not always repeated. Some compounds were tested as several samples or in several runs, with calls that do not always agree. Calls of active or inactive are those of the source. The calls were made as follows: active = hit-call score of the fitted dose curve at least 0.9, where 1 is the maximum; inactive = score below 0.9.

Read-out in the first experiment: not listed separately
The experiment can be described thus: BSK_CASM3C_Proliferation: Cell Proliferation Assessment in the BioMAP Diversity Plus: CASM3C Assay (AID 2283047).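 Also: sulforhodamine B total protein stain as relative cell number at 560 nm; sub-confluent cells exposed 48 h before staining; fitted both ways against DMSO so gain or loss of cell number.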 Particulars: primary human coronary artery smooth muscle cells.
In the case of `C=C(C)C(=O)OCC(F)(F)C(F)(F)C(F)(F)C(F)(F)C(F)(F)C(F)(F)C(F)(F)F`, the outcome was inactive.
Same read-out and setting: the entry for `Nc1ccc([N+](=O)[O-])cc1O` is “inactive”; for `FC(F)(F)C(F)(F)C(F)(F)C(F)(F)C(F)(F)C(F)(F)CCS` it is “inactive”.
Same read-out and setting: under `O=S(=O)(OCC(F)F)C(F)(F)F` stands “inactive”.
Still for that read-out and setting: under `Cc1ccc(S(=O)(=O)OCC(F)(F)C(F)(F)C(F)(F)C(F)(F)C(F)(F)C(F)F)cc1` stands “inactive”.
What is called AC50 is the midpoint of the concentration-response curve, whichever way the signal moves. Consider `N=C(N)C(F)(F)C(F)(F)C(F)(F)C(F)(F)C(F)(F)C(F)(F)C(F)(F)F`, for which the concentration at half-maximal activity (AC50) was 46.1 µM (active) and the outcome was inactive.
With `CCCCOCCOCCOC(=O)CCCCC(=O)OCCOCCOCCCC`, the outcome was inactive.
On to `OCCCC(F)(F)C(F)(F)C(F)(F)C(F)(F)C(F)(F)C(F)(F)C(F)(F)F`, for which the AC50 is 18.4 µM (active) and 20.3 µM (active).
Regarding `FC(F)(F)C(F)(F)C(F)(F)C(F)(F)CCI`, the outcome was inactive.
Still for that read-out and setting: the entry for `FC(F)(F)C(F)(F)C(F)(F)C(F)(F)C(F)(F)C(F)(F)C(F)(F)C(F)(F)F` is “inactive”; for `FC(F)(Br)C(F)(F)C(F)(F)C(F)(F)C(F)(F)C(F)(F)Br` it is “inactive”; for `FC1CC(F)(F)C(F)(F)C1(F)F` (configuration not stated) it is “inactive”.
As to `FC(F)(I)C(F)(F)C(F)(F)C(F)(F)I`, the AC50 is 43.4 µM (active) and 49.7 µM (active) and 43.9 µM (active).
As for `OCC(F)(F)C(F)(F)C(F)(F)C(F)F`, the result was inactive.
As for `C=CC(=O)OCC(F)(F)C(F)(F)C(F)(F)C(F)(F)COC(=O)C=C`, the AC50 is 18.9 µM (active) and 31.4 µM (active).
As for `C=C(C)C(=O)OCC(F)(F)C(F)(F)C(F)(F)F`, the result was inactive.
Regarding `CCCCCCOC(=O)c1ccccc1O`, the half-maximal activity concentration (AC50) was 33.5 µM (active) and 24.5 µM (active).
Take `FC(F)(F)C(F)(F)CNCC(F)(F)C(F)(F)F`: the outcome was inactive.
Still for that read-out and setting: the entry for `O=C(O)C(F)(F)C(F)(F)C(F)(F)C(F)(F)C(F)(F)C(F)(F)C(F)(F)C(F)(F)C(F)(F)C(F)F` is “inactive”.
As to `C=CC(F)(F)C(F)(F)C(F)(F)C(F)(F)C(F)(F)C(F)(F)C(F)(F)C(F)(F)C=C`, the outcome was inactive.
The same measure, in the same setting: under `O=C(Cl)C(F)(F)C(F)(F)C(F)(F)C(F)(F)C(F)(F)C(F)(F)C(F)(F)C(F)(F)F` stands “inactive”.
Still for that read-out and setting: under `O=C(O)C(F)(F)C(F)(F)C(F)(F)C(F)(F)C(F)(F)C(F)(F)C(F)(F)C(F)(F)Cl` stands “inactive”.
As for `O=P(O)(O)OCCC(F)(F)C(F)(F)C(F)(F)C(F)(F)C(F)(F)C(F)(F)F`, the outcome was inactive.
Regarding `C#C[C@]1(O)CC[C@H]2[C@@H]3CCc4cc(OC)ccc4[C@H]3CC[C@@]21C`, the AC50 is 0.253 µM (active).
As to `CCCCC(CC)COP(=O)(O)OCC(CC)CCCC` (configuration not stated), the result was inactive.
Turning to `O=C(O)C(F)(F)C(F)(F)C(F)(F)C(F)(F)C(F)(F)C(F)(F)C(F)(F)C(F)(F)C(F)(F)C(F)(F)C(F)(F)C(F)(F)F`, the result was inactive.
For `C=C(C)C(=O)OCCC(F)(F)C(F)(F)C(F)(F)C(F)(F)C(F)(C(F)(F)F)C(F)(F)F`, the outcome was inactive.
The same measure, in the same setting: the entry for `O=C(O)C(F)(F)C(F)(F)C(F)(F)C(F)(F)C(F)(F)C(F)(F)C(F)(F)C(F)(F)C(F)(F)C(F)(F)C(F)(F)C(F)(F)C(F)(F)F` is “inactive”.
Same read-out and setting: the entry for `O=C(O)C(F)(OC(F)(F)C(F)(OC(F)(F)C(F)(F)C(F)(F)F)C(F)(F)F)C(F)(F)F` (configuration not stated) is “inactive”; for `CC(C)(C)C(=O)CC(=O)C(F)(F)C(F)(F)C(F)(F)F` it is “inactive”; for `CCCCCCCCC(F)(F)C(F)(F)C(F)(F)C(F)(F)C(F)(F)C(F)(F)F` it is “inactive”.
For `CCCCCCCCCCCCCCCC[N+](C)(C)Cc1ccccc1`, the AC50 was 1.29 µM (active).
Still for that read-out and setting: under `C=CC/C=C/C/C=C/C/C=C/C` stands 0.108 µM (active).
For `O=C(O)C(F)(OC(F)(F)C(F)(OC(F)(F)C(F)(OC(F)(F)C(F)(F)C(F)(F)F)C(F)(F)F)C(F)(F)F)C(F)(F)F` (configuration not stated), the result was inactive.
Turning to `CS(C)(=O)=O`, the outcome was inactive.

Read-out in the next experiment: Monokine induced gamma interferon (MIG), CXCL9 (gene 4283)
The experiment can be described thus: BSK_CASM3C_MIG: BioMAP Diversity Plus: CASM3C Assay for Monokine induced gamma interferon (MIG) Biomarker Activity (AID 2283048).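 Also: MIG protein level measured by ELISA.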 Particulars: primary human coronary artery smooth muscle cells; actives raise or lower the signal.
For `C=C(C)C(=O)OCC(F)(F)C(F)(F)C(F)(F)C(F)(F)C(F)(F)C(F)(F)C(F)(F)F`, the result was inactive.
With `Nc1ccc([N+](=O)[O-])cc1O`, the outcome was inactive.
The same measure, in the same setting: the entry for `FC(F)(F)C(F)(F)C(F)(F)C(F)(F)C(F)(F)C(F)(F)CCS` is “inactive”; for `O=S(=O)(OCC(F)F)C(F)(F)F` it is “inactive”.
As to `Cc1ccc(S(=O)(=O)OCC(F)(F)C(F)(F)C(F)(F)C(F)(F)C(F)(F)C(F)F)cc1`, the result was inactive.
`N=C(N)C(F)(F)C(F)(F)C(F)(F)C(F)(F)C(F)(F)C(F)(F)C(F)(F)F`: the outcome was inactive.
Still for that read-out and setting: under `CCCCOCCOCCOC(=O)CCCCC(=O)OCCOCCOCCCC` stands “inactive”.
Turning to `OCCCC(F)(F)C(F)(F)C(F)(F)C(F)(F)C(F)(F)C(F)(F)C(F)(F)F`, the AC50 is 41.7 µM (active) and 41.9 µM (active).
On to `FC(F)(F)C(F)(F)C(F)(F)C(F)(F)CCI`, for which the AC50 was 18.7 µM (active) and the result was inactive.
As for `FC(F)(F)C(F)(F)C(F)(F)C(F)(F)C(F)(F)C(F)(F)C(F)(F)C(F)(F)F`, the outcome was inactive.
For `FC(F)(Br)C(F)(F)C(F)(F)C(F)(F)C(F)(F)C(F)(F)Br`, the result was inactive.
The same measure, in the same setting: the entry for `FC1CC(F)(F)C(F)(F)C1(F)F` (configuration not stated) is “inactive”.
In the case of `FC(F)(I)C(F)(F)C(F)(F)C(F)(F)I`, the AC50 was 44.3 µM (active) and 48.1 µM (active) and 46.8 µM (active).
Turning to `OCC(F)(F)C(F)(F)C(F)(F)C(F)F`, the outcome was inactive.
Take `C=CC(=O)OCC(F)(F)C(F)(F)C(F)(F)C(F)(F)COC(=O)C=C`: the AC50 was 28.6 µM (active) and 31 µM (active).
For the molecule `C=C(C)C(=O)OCC(F)(F)C(F)(F)C(F)(F)F`, the result was inactive.
The same measure, in the same setting: under `CCCCCCOC(=O)c1ccccc1O` stands “inactive”.
Still for that read-out and setting: the entry for `FC(F)(F)C(F)(F)CNCC(F)(F)C(F)(F)F` is “inactive”.
Same read-out and setting: the entry for `O=C(O)C(F)(F)C(F)(F)C(F)(F)C(F)(F)C(F)(F)C(F)(F)C(F)(F)C(F)(F)C(F)(F)C(F)F` is “inactive”.
For the molecule `C=CC(F)(F)C(F)(F)C(F)(F)C(F)(F)C(F)(F)C(F)(F)C(F)(F)C(F)(F)C=C`, the outcome was inactive.
`O=C(Cl)C(F)(F)C(F)(F)C(F)(F)C(F)(F)C(F)(F)C(F)(F)C(F)(F)C(F)(F)F`: the outcome was inactive.
In the case of `O=C(O)C(F)(F)C(F)(F)C(F)(F)C(F)(F)C(F)(F)C(F)(F)C(F)(F)C(F)(F)Cl`, the result was inactive.
In the case of `O=P(O)(O)OCCC(F)(F)C(F)(F)C(F)(F)C(F)(F)C(F)(F)C(F)(F)F`, the result was inactive.
The same measure, in the same setting: the entry for `C#C[C@]1(O)CC[C@H]2[C@@H]3CCc4cc(OC)ccc4[C@H]3CC[C@@]21C` is “inactive”.
The same measure, in the same setting: the entry for `CCCCC(CC)COP(=O)(O)OCC(CC)CCCC` (configuration not stated) is “inactive”.
Same read-out and setting: the entry for `O=C(O)C(F)(F)C(F)(F)C(F)(F)C(F)(F)C(F)(F)C(F)(F)C(F)(F)C(F)(F)C(F)(F)C(F)(F)C(F)(F)C(F)(F)F` is “inactive”; for `C=C(C)C(=O)OCCC(F)(F)C(F)(F)C(F)(F)C(F)(F)C(F)(C(F)(F)F)C(F)(F)F` it is “inactive”; for `O=C(O)C(F)(F)C(F)(F)C(F)(F)C(F)(F)C(F)(F)C(F)(F)C(F)(F)C(F)(F)C(F)(F)C(F)(F)C(F)(F)C(F)(F)C(F)(F)F` it is “inactive”.
`O=C(O)C(F)(OC(F)(F)C(F)(OC(F)(F)C(F)(F)C(F)(F)F)C(F)(F)F)C(F)(F)F` (configuration not stated): the result was inactive.
Still for that read-out and setting: under `CC(C)(C)C(=O)CC(=O)C(F)(F)C(F)(F)C(F)(F)F` stands “inactive”.
Regarding `CCCCCCCCC(F)(F)C(F)(F)C(F)(F)C(F)(F)C(F)(F)C(F)(F)F`, the outcome was inactive.
On to `CCCCCCCCCCCCCCCC[N+](C)(C)Cc1ccccc1`, for which the AC50 was 5.11 µM (active).
As to `C=CC/C=C/C/C=C/C/C=C/C`, the result was inactive.
As for `O=C(O)C(F)(OC(F)(F)C(F)(OC(F)(F)C(F)(OC(F)(F)C(F)(F)C(F)(F)F)C(F)(F)F)C(F)(F)F)C(F)(F)F` (configuration not stated), the result was inactive.
The same measure, in the same setting: the entry for `CS(C)(=O)=O` is “inactive”.
